{"source": "PubChem BioAssay (NCATS)", "note": "Results filed as inconclusive are left out. The source made the active and inactive calls. Calls follow the shape of the dose curve; as a rule, active = well fitted inhibition curve with a large enough effect; inconclusive = small, poorly fitted or top-dose-only effect; inactive = flat fitted curve, though single readings scatter. Potency is read from the fitted curve at half-maximal effect.", "data": [{"molecular_target": "Luciferin 4-monooxygenase (Photinus pyralis) (UniProt P08659)", "sequence (P08659 whole entry, looked up)": "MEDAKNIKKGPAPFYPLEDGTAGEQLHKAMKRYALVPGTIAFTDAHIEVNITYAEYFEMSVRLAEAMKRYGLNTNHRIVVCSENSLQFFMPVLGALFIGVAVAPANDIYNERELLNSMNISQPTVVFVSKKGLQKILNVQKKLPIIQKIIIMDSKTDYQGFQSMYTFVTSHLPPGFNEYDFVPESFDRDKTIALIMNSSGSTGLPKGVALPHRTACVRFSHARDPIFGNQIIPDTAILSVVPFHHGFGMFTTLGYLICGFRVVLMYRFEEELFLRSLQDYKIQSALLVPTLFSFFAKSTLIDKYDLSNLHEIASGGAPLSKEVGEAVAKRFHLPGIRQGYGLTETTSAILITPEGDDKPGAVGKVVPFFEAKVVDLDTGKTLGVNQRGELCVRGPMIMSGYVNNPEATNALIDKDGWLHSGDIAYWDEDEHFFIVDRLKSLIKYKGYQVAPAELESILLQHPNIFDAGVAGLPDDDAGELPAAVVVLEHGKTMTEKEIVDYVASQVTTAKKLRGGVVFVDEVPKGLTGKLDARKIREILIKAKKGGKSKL", "assay": "Biochemical firefly luciferase enzyme assay for NPC (AID 624030); also: nearly all actives have a fitted effect of over 70% in size;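 as to activity change, negative = inhibition: 0% = DMSO and -100% = full luciferase inhibition by PTC124 control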", "settings": "purified P. pyralis luciferase, luminescence, 5 min; series mostly up to 58.6 µM; activity change, negative = inhibition: at the top concentration", "source_text": "Charcot-Marie-Tooth-Association [CMTA] National Center for Advancing Translational Sciences [NCATS] Charcot-Marie-Tooth (CMT) disease was first characterized by Jean-Martin Charcot and Pierre Marie in France and, independently, by Howard Henry Tooth in England in 1886. CMT is one of the most common inherited neurological diseases, affecting approximately 1 in 2,500 Americans. […] The most prevalent type of CMT is known as CMT1A and caused by a duplication of the PMP22 gene which leads to over-expression of this protein. PMP22 is a glycosylated intrinsic membrane protein accounting for 2-5% of the myelin protein content, and its over-expression results in demyelination and subsequently axonal loss. A pair of cellular transcription-based assays was developed in the S16 rat Schwann cell lines (Hai, M., et al., 2002) stably transfected with orthogonal reporters - firefly luciferase (Fluc) and beta-lactamase (beta-Lac) - whose expression is driven by an intronic regulatory element of the PMP22 gene (Jones, E.A., et al., 2011) to recapitulate endogenous expression of PMP22. A comprehensive library of approved drugs, the NCGC Pharmaceutical Collection (Huang, R., et al., 2011), was screened in the cross-validating platform of the orthogonal reporter assays to identify drug modulators inhibitory towards PMP22 expression. A set of counter-screens was devised to address non-specific activity of the library. An ATP-dependent CellTiter-Glo assay (developed by Promega Corp) was utilized to control cell viability. In addition, biochemical Fluc enzyme assay was performed to assess direct inhibition of the Fluc enzymatic activity. References Hai, M., Muja, N., DeVries, G.H., Quarles, R.H. and Patel, P.I. Comparative analysis of Schwann cell lines as model systems for myelin gene transcription studies. J Neurosci Res, 2002. 69(4): pp 497-508 Huang, R., Southall, N., Wang, Y., Yasgar A., Shinn P., Jadhav, A. , Nguyen, D.-T. and Austin, C.P., The NCGC pharmaceutical collection: a comprehensive resource of clinically approved drugs enabling repurposing and chemical genomics. Sci Transl Med, 2011. 3(80): p. 80ps16.\nCompounds were transferred to the plates in 23nl, and one microliter/well luciferase enzyme-buffer solution (10 nM P. pyralis luciferase and 50 mM Tris Acetate final concentrations) was dispensed yielding a final reaction volume of […]. Luciferase luminescence was measured by a ViewLux plate reader within 5 minutes of enzyme-buffer addition. The % activity was determined by normalizing to the average readings of PTC124 (a positive control) relative to DMSO (0% Activity). The concentration-effect curves were then classified based on curve quality (r2), response magnitude and degree of measured activity.", "values": [{"smiles": "N=c1nc(N2CCCCC2)cc(N)n1O", "activity change, negative = inhibition": "-2.52% (inactive)"}, {"smiles": "O=C1CCC(N2C(=O)c3ccccc3C2=O)C(=O)N1", "note": "(stereo not given)", "activity change, negative = inhibition": "-2.19% (inactive)"}, {"smiles": "Clc1ccc(Nc2nnc(Cc3ccncc3)c3ccccc23)cc1", "Potency": "inactive"}, {"smiles": "NCCCC(N)(C(=O)O)C(F)F", "note": "(stereo not given)", "activity change, negative = inhibition": "7.18% (inactive)"}, {"smiles": "CC(=O)Oc1ccccc1C(=O)O", "activity change, negative = inhibition": "0.328% (inactive)"}, {"smiles": "NS(=O)(=O)c1cc2c(cc1Cl)NC=NS2(=O)=O", "activity change, negative = inhibition": "10.8% (inactive)"}, {"smiles": "OC(CCN1CCCCC1)(c1ccccc1)C1CC2C=CC1C2", "note": "(stereo not given)", "activity change, negative = inhibition": "4.16% (inactive)"}, {"smiles": "Cn1cnc([N+](=O)[O-])c1Sc1ncnc2nc[nH]c12", "Potency": "inactive"}, {"smiles": "N#Cc1ccc(C(c2ccc(C#N)cc2)n2cncn2)cc1", "activity change, negative = inhibition": "6.31% [at 24.9 µM] (inactive)"}, {"smiles": "CC(c1cc2ccccc2s1)N(O)C(N)=O", "note": "(stereo not given)", "activity change, negative = inhibition": "-10.5% (inactive)"}, {"smiles": "CCOC(=O)C1=C[C@@]2(CC)CCCN3CCc4c(n1c1ccccc41)[C@H]32", "activity change, negative = inhibition": "3.93% (inactive)"}, {"smiles": "CNC(=O)c1ccccc1Sc1ccc2c(/C=C/c3ccccn3)n[nH]c2c1", "Potency": "510 nM (active)"}, {"smiles": "Nc1nc2c(ncn2COCCO)c(=O)[nH]1", "activity change, negative = inhibition": "-0.67% [at 24.9 µM] (inactive)"}, {"smiles": "Nc1ccc(S(=O)(=O)Nc2ccnn2-c2ccccc2)cc1", "activity change, negative = inhibition": "1.11% [at 24.9 µM] (inactive)"}, {"smiles": "NC[C@H](O)c1ccc(O)c(O)c1", "activity change, negative = inhibition": "-1.82% (inactive)"}, {"smiles": "Cc1ccccc1C(OCCN(C)C)c1ccccc1", "note": "(stereo not given)", "Potency": "inactive"}, {"smiles": "O=c1n(CCCN2CCN(c3cccc(Cl)c3)CC2)nc2ccccn12", "activity change, negative = inhibition": "-0.312% [at 24.9 µM] (inactive)"}, {"smiles": "CC(C[N+](C)(C)C)OC(N)=O", "note": "(stereo not given)", "activity change, negative = inhibition": "1.5% (inactive)"}, {"smiles": "Cn1cnc2c(F)c(Nc3ccc(Br)cc3Cl)c(C(=O)NOCCO)cc21", "activity change, negative = inhibition": "-17.1% (inactive)"}, {"smiles": "C#Cc1cccc(Nc2ncnc3cc(OCCOC)c(OCCOC)cc23)c1", "activity change, negative = inhibition": "0.0137% (inactive)"}, {"smiles": "CCCc1nn(C)c2c(=O)[nH]c(-c3cc(S(=O)(=O)N4CCN(C)CC4)ccc3OCC)nc12", "activity change, negative = inhibition": "-0.727% (inactive)"}, {"smiles": "O=C(NOC[C@H](O)CO)c1ccc(F)c(F)c1Nc1ccc(I)cc1F", "activity change, negative = inhibition": "-6.13% (inactive)"}, {"smiles": "CC(C)(C)NCC(O)c1ccc(O)c(CO)c1", "note": "(stereo not given)", "activity change, negative = inhibition": "5.13% (inactive)"}, {"smiles": "CCCC(CCC)C(=O)O", "activity change, negative = inhibition": "52% (inactive)"}, {"smiles": "CC(C)C[C@H](NC(=O)[C@@H](O)[C@H](N)Cc1ccccc1)C(=O)O", "activity change, negative = inhibition": "-4.31% (inactive)"}, {"smiles": "NC(N)=NC(=O)c1nc(Cl)c(N)nc1N", "activity change, negative = inhibition": "17% (inactive)"}, {"smiles": "Clc1cccc(Cl)c1NC1=NCCN1", "activity change, negative = inhibition": "5.89% (inactive)"}, {"smiles": "Cc1cn[nH]c1", "activity change, negative = inhibition": "-0.185% (inactive)"}, {"smiles": "C1COC(NC(C2CC2)C2CC2)=N1", "activity change, negative = inhibition": "-0.509% (inactive)"}, {"smiles": "Cc1ccc(N(CC2=NCCN2)c2cccc(O)c2)cc1", "activity change, negative = inhibition": "-0.0224% (inactive)"}, {"smiles": "Cc1[nH]c(=O)c(C#N)cc1-c1ccncc1", "Potency": "inactive"}, {"smiles": "NC(=O)c1cnccn1", "activity change, negative = inhibition": "0.461% (inactive)"}, {"smiles": "O=C1CCc2cc(OCCCCc3nnnn3C3CCCCC3)ccc2N1", "activity change, negative = inhibition": "1.88% (inactive)"}, {"smiles": "CN1CCN(CCCN2c3ccccc3Sc3ccc(C(F)(F)F)cc32)CC1", "activity change, negative = inhibition": "9.06% (inactive)"}, {"smiles": "Cc1cnc(NC(=O)C2=C(O)c3ccccc3S(=O)(=O)N2C)s1", "activity change, negative = inhibition": "-7.03% (inactive)"}, {"smiles": "CC(C)NCC(O)COc1ccc(COCCOC(C)C)cc1", "note": "(stereo not given)", "Potency": "inactive"}, {"smiles": "CCOC(=O)C1=C[C@]2(CC)CCCN3CCc4c(n1c1ccccc41)[C@@H]32", "activity change, negative = inhibition": "-1.85% (inactive)"}, {"smiles": "Cc1[nH]c(=O)c(C#N)cc1-c1ccc2nccn2c1", "activity change, negative = inhibition": "-1.68% (inactive)"}, {"smiles": "O=c1[nH]cnc2[nH]ncc12", "activity change, negative = inhibition": "-0.0827% (inactive)"}, {"smiles": "N[C@@H]1CONC1=O", "activity change, negative = inhibition": "1.55% (inactive)"}]}]}
